Measurements reported in PubChem BioAssay (Tox21).
Results filed as inconclusive are left out. Activity calls are given as the source filed them. Unless noted, calls come from the whole dose curve; as a rule, active = well fitted curve in the direction sought with a large enough effect in the repeat runs; inconclusive = weak or mixed curves; inactive = no such curve, though single readings can be large; an effect the other way counts as inactive or inconclusive.

Columns and labels:
[1] = qHTS assay to identify aromatase inhibitors - cell viability counter screen (AID 743084);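 note: cells stimulated with testosterone during compound exposure; nearly all actives have a fitted effect of over 55% in size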
[2] = molecular target: Aryl hydrocarbon receptor (Homo sapiens) (UniProt P35869); experiment: qHTS assay to identify small molecule that activate the aryl hydrocarbon receptor (AhR) signaling pathway (AID 743085);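 note: HG2L7.5c1 human HepG2 liver cells with stably integrated DRE-driven firefly reporter; series mostly up to about 70 µM; nearly all actives have a fitted effect of over 15% in size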
Aryl hydrocarbon receptor (Homo sapiens), sequence (P35869 whole entry, looked up): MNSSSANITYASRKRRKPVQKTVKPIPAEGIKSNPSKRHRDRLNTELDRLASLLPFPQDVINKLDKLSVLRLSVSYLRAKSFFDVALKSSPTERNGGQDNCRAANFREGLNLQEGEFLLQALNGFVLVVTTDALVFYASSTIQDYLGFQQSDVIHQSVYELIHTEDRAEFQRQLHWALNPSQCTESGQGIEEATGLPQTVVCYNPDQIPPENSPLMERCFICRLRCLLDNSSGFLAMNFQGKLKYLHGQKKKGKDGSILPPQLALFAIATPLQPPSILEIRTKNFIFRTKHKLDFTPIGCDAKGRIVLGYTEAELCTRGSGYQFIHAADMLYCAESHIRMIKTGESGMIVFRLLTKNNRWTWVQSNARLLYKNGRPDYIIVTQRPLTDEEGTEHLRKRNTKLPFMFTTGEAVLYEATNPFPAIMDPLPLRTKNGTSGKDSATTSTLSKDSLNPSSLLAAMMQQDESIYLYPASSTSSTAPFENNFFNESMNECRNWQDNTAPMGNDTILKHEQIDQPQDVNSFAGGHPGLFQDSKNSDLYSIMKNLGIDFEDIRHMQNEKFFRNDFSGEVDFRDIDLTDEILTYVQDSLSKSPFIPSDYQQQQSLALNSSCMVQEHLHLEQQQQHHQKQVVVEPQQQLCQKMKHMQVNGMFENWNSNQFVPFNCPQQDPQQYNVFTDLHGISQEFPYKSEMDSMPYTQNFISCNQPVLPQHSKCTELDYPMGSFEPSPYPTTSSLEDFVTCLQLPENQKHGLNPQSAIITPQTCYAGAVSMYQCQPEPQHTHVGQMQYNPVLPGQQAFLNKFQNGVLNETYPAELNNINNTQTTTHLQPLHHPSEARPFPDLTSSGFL
Method in brief: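 24 h compound exposure, 37C, HepG2-derived HG2L7.5c1 cells with DRE-responsive luciferase. Readouts: fluorescence viability, then luminescence at room temperature after 30 min.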

[3] = molecular target: Peroxisome proliferator-activated receptor gamma (Homo sapiens) (UniProt P37231); experiment: qHTS assay to identify small molecule agonists of the peroxisome proliferator-activated receptor gamma (PPARg) signaling pathway (AID 743094; active = well fitted activation curve with a large enough effect in the signal ratio in the repeat runs, not every such curve was filed as active; the % refers to the signal ratio)
Peroxisome proliferator-activated receptor gamma (Homo sapiens), sequence (P37231 whole entry, looked up): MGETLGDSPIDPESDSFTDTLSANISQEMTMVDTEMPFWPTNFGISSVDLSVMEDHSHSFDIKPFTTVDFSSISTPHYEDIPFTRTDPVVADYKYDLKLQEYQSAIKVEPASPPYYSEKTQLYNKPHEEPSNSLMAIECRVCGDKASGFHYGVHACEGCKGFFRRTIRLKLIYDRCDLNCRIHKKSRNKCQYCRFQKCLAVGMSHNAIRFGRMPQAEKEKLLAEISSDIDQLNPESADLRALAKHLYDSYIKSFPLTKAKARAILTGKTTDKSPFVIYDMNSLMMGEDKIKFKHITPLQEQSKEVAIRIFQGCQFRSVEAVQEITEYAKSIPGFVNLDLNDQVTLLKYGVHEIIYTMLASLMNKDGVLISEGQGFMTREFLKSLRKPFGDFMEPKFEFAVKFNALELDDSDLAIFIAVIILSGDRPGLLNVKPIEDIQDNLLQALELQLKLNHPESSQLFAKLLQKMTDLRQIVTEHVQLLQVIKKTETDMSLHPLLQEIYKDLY
Method in brief: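 GeneBLAzer PPARg UAS-bla HEK293H cells were plated, rested 5 h, then exposed to compounds for 17 h at 37C. Beta-lactamase activity was read by LiveBLAzer B/G FRET substrate fluorescence after 1 h at room temperature.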

[4] = molecular target: Peroxisome proliferator-activated receptor gamma (Homo sapiens) (UniProt P37231); experiment: qHTS assay to identify small molecule antagonists of the peroxisome proliferator-activated receptor gamma (PPARg) signaling pathway (AID 743191; calls by dose curve; note: series mostly up to about 63 µM; nearly all actives have a fitted effect of over 30% in size)
Method in brief: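 Beta-lactamase reporter under UAS control in HEK293H PPARg-bla cells; compound treatment 17 h at 37C. Read-out: fluorescence intensity after 1 h room-temperature incubation with LiveBLAzer B/G FRET substrate.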

[5] = qHTS assay to identify small molecule antagonists of the peroxisome proliferator-activated receptor gamma (PPARg) signaling pathway - cell viability counter screen (AID 743194); conditions: Potency: co-treated with 50 nM rosiglitazone unless noted; note: nearly all actives have a fitted effect of over 55% in size
Method in brief: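 Viability was measured as CellTiter-Glo luminescence in GeneBLAzer PPARg UAS-bla HEK293H cells. These cells had been exposed 17 h at 37 C to compounds together with rosiglitazone at 50 nM final, with the beta-lactamase readout taken in the same wells.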

[6] = qHTS assay for small molecule agonists of the antioxidant response element (ARE) signaling pathway (AID 743202; active = well fitted activation curve with a large enough effect in the signal ratio in the repeat runs, not every such curve was filed as active; the % refers to the signal ratio)
Method in brief: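 An ARE-responsive beta-lactamase gene stably integrated in HepG2 cells serves as reporter. After 5 h plating and 16 h compound incubation at 37 C, fluorescence of the B/G FRET substrate was measured.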

[7] = qHTS assay for small molecule agonists of the antioxidant response element (ARE) signaling pathway - cell viability counter screen (AID 743203; calls by dose curve; note: nearly all actives have a fitted effect of over 55% in size)
Method in brief: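 ARE-bla HepG2 cells were plated, rested 5 h at 37C/5% CO2, then exposed to compounds in DMSO for 16 h. Viability was read as CellTiter-Glo luminescence after 30 min at room temperature, in the same wells as the ARE screen.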

[8] = qHTS assay for small molecule activators of the heat shock response signaling pathway - cell viability counter screen (AID 743209); note: nearly all actives have a fitted effect of over 50% in size
Method in brief: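 HSE-bla HeLa cells plated overnight, then exposed to Tox21 compounds (23 nL in DMSO) for 5 h at 37 C. After the bla reporter read, CellTiter-Glo was added in the same wells and luminescence read after 30 min at room temperature.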

[9] = qHTS assay to identify small molecule agonists of the peroxisome proliferator-activated receptor delta (PPARd) signaling pathway - cell viability counter screen (AID 743211); note: nearly all actives have a fitted effect of over 55% in size
Method in brief: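 Luminescent ATP viability assay (CellTiter-Glo, 30 min RT) in UAS-bla HEK293H cells carrying the PPAR delta reporter construct, 3000 cells/well, after a 17 h compound treatment at 37 C.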

[10] = molecular target: Peroxisome proliferator-activated receptor delta (Homo sapiens) (UniProt Q03181); experiment: qHTS assay to identify small molecule agonists of the peroxisome proliferator-activated receptor delta (PPARd) signaling pathway (AID 743212; calls by dose curve)
Peroxisome proliferator-activated receptor delta (Homo sapiens), sequence (Q03181 whole entry, looked up): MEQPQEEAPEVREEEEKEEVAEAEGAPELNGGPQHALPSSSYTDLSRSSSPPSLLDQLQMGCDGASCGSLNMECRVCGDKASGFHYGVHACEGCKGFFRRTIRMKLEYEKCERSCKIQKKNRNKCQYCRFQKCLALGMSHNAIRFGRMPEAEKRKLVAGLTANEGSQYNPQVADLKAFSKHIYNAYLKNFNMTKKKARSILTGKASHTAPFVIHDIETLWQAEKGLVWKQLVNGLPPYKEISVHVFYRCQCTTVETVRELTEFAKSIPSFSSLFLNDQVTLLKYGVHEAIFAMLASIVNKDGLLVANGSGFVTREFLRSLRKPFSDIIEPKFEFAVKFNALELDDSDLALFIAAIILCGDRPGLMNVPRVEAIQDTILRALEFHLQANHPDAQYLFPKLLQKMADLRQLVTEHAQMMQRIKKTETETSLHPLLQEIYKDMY
Method in brief: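 HEK293H UAS-bla reporter cells, human PPARd system; compounds delivered in DMSO after 5 h plating, then at 37 C. Beta-lactamase FRET read, 2 h RT substrate step.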

[11] = qHTS assay to identify small molecule antagonists of the peroxisome proliferator-activated receptor delta (PPARd) signaling pathway - cell viability counter screen (AID 743213); note: nearly all actives have a fitted effect of over 50% in size
Method in brief: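 Cytotoxicity counter screen: CellTiter-Glo luminescence read 30 min after addition, in the same wells as the reporter assay. There, PPARd UAS-bla HEK293H cells (3000/well) were treated 17 h at 37 C with compound and 300 nM L165041.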

[12] = molecular target: Peroxisome proliferator-activated receptor delta (Homo sapiens) (UniProt Q03181); experiment: qHTS assay to identify small molecule antagonists of the peroxisome proliferator-activated receptor delta (PPARd) signaling pathway (AID 743215; active = well fitted inhibition curve with a large enough effect in the signal ratio in the repeat runs, not every such curve was filed as active; the % refers to the signal ratio;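 note: cells stimulated with agonist L165041 at 300 nM final during compound exposure; series mostly up to about 62 µM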)
Method in brief: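 PPARd-bla HEK293H cells (UAS-bla reporter) preincubated 5 h, then given compound plus 300 nM final L165041 agonist for 17 h at 37 C. Beta-lactamase activity read by LiveBLAzer B/G FRET substrate fluorescence after 2 h at room temperature.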

[13] = qHTS assay to identify small molecule agonists of the farnesoid-X-receptor (FXR) signaling pathway - cell viability counter screen (AID 743218); note: nearly all actives have a fitted effect of over 45% in size
Method in brief: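 FXR-UAS-bla HEK 293T cells exposed to compounds for 16 h at 37C. Cytotoxicity read in the same wells by CellTiter-Glo luminescence after 30 min at room temperature, following the beta-lactamase FRET read.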

[14] = qHTS assay to identify small molecule antagonists of the farnesoid-X-receptor (FXR) signaling pathway - cell viability counter screen (AID 743221; active = well fitted cell-killing curve with a large enough effect in the repeat runs, not every such curve was filed as active; note: nearly all actives have a fitted effect of over 50% in size)
Method in brief: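 In GeneBLAzer FXR-UAS-bla HEK 293T cells stimulated with 50 uM chenodeoxycholic acid (final), compounds acted for 16 h at 37 C. Viability was assessed afterwards by CellTiter-Glo luminescence.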

[15] = molecular target: Vitamin D3 receptor (Homo sapiens) (UniProt P11473); experiment: qHTS assay to identify small molecule agonists of the vitamin D receptor (VDR) signaling pathway (AID 743222; calls by dose curve)
Vitamin D3 receptor (Homo sapiens), sequence (P11473 whole entry, looked up): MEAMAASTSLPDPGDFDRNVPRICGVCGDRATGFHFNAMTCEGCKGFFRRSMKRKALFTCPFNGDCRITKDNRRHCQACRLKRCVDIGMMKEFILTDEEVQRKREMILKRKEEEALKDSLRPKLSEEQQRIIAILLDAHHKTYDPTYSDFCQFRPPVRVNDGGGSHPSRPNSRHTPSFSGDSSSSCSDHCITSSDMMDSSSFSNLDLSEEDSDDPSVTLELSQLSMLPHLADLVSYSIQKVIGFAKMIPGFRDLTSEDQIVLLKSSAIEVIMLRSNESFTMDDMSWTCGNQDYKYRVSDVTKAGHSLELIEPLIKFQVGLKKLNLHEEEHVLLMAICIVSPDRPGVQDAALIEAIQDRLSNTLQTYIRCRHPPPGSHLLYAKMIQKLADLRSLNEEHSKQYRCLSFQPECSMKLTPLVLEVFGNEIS
Method in brief: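 VDR-bla cells plated 4 h at 37 C, then exposed to compounds for 16 h at 37 C. Beta-lactamase reporter activity measured by fluorescence after 2 h room-temperature loading with LiveBLAzer B/G FRET substrate.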

[16] = molecular target: Vitamin D3 receptor (Homo sapiens) (UniProt P11473); experiment: qHTS assay to identify small molecule antagonists of the vitamin D receptor (VDR) signaling pathway (AID 743223; active = well fitted inhibition curve with a large enough effect in the signal ratio in the repeat runs, not every such curve was filed as active; the % refers to the signal ratio)
Method in brief: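 Agonist 1alpha,25-dihydroxyvitamin D3 (3 nM in well) was added with each compound to VDR-bla cells preincubated 4 h. Cells stood 16 h at 37C, then FRET substrate 2 h at room temperature; fluorescence intensity recorded.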

[17] = qHTS assay to identify small molecule that activate the aryl hydrocarbon receptor (AhR) signaling pathway - cell viability counter screen (AID 743086);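 note: HepG2 liver cells carrying the AhR DRE luciferase reporter; series mostly up to about 70 µM; nearly all actives have a fitted effect of over 45% in size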
Method in brief: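 Cytotoxicity counter screen: CellTiter-Fluor signal (30 min, 37 C) in 4000 HepG2 cells/well carrying the DRE-luciferase reporter, following 24 h compound exposure at 37 C.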

[18] = qHTS assay for small molecule activators of the heat shock response signaling pathway (AID 743210; active = well fitted activation curve with a large enough effect in the signal ratio in the repeat runs, with a control signal flat, not every such curve was filed as active; the % refers to the signal ratio;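 note: HeLa cells with beta-lactamase reporter driven by heat shock elements; series mostly up to about 63 µM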)
Method in brief: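 In HSE-bla HeLa cells, 5 h compound incubation (37 C) precedes addition of LiveBLAzer B/G substrate; after 2.5 h at room temperature, fluorescence intensity indicates reporter induction.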

[19] = molecular target: Bile acid receptor (Homo sapiens) (UniProt Q96RI1); experiment: qHTS assay to identify small molecule antagonists of the farnesoid-X-receptor (FXR) signaling pathway (AID 743217; active = well fitted inhibition curve with a large enough effect in the signal ratio in the repeat runs, not every such curve was filed as active; the % refers to the signal ratio)
Bile acid receptor (Homo sapiens), sequence (Q96RI1 whole entry, looked up): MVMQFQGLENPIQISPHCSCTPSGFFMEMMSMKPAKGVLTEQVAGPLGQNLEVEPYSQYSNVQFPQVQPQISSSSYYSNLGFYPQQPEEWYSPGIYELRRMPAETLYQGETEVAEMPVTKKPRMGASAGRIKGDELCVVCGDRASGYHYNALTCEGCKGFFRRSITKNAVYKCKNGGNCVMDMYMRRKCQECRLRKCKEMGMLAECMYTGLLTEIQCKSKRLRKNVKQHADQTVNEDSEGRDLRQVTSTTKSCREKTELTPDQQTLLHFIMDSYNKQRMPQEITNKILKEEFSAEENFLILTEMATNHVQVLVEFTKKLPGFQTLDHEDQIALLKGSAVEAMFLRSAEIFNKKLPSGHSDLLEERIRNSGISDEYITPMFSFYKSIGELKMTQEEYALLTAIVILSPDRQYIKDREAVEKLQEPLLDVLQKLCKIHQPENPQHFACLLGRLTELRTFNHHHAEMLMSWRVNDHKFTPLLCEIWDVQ
Method in brief: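 FXR-UAS-bla HEK 293T cells (beta-lactamase reporter) given compound plus chenodeoxycholic acid (50 uM final), 16 h at 37C. LiveBLAzer B/G FRET substrate added for 2 h at room temperature; fluorescence read.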

[20] = molecular target: Bile acid receptor (Homo sapiens) (UniProt Q96RI1); experiment: qHTS assay to identify small molecule agonists of the farnesoid-X-receptor (FXR) signaling pathway (AID 743220; active = well fitted activation curve with a large enough effect in the signal ratio in the repeat runs, not every such curve was filed as active; the % refers to the signal ratio)
Method in brief: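 Beta-lactamase reporter under UAS control in GeneBLAzer FXR HEK 293T cells (5000/well) measured with LiveBLAzer FRET substrate after 2 h at room temperature. Compound exposure lasted 16 h at 37C.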

Measured: Potency

CC(=O)C(C)C
inactive: [1] | [2] | [3] | [4] | [5] | [6] | [7] | [8] | [9] | [10] | [11] | [12] | [13] | [14] | [15] | [16]

Cc1cccc(C)c1[N+](=O)[O-]
inactive: [1] | [2] | [3] | [4] | [5] | [6] | [7] | [8] | [9] | [10] | [11] | [12] | [13] | [14] | [15] | [16]

CS(=O)(=O)c1ccc(Cl)cc1
inactive: [1] | [2] | [17] | [5] | [6] | [7] | [8] | [18] | [9] | [10] | [12] | [13] | [14] | [15] | [16]

CC(C)(C)NC[C@H](O)COc1nsnc1N1CCOCC1
inactive: [1] | [2] | [17] | [5] | [6] | [7] | [8] | [18] | [9] | [11] | [13] | [14] | [15] | [16]

CCCCCCC(=O)O
inactive: [1] | [2] | [17] | [5] | [6] | [7] | [8] | [18] | [9] | [10] | [11] | [12] | [19] | [13] | [20] | [14] | [15] | [16]

O=c1n(CCCN2CCN(c3cccc(Cl)c3)CC2)nc2ccccn12
inactive: [1] | [2] | [17] | [5] | [7] | [8] | [9] | [11] | [13] | [14]

CC/C=C(\C(=O)N[C@@H]1C(=O)N2C(C(=O)OCOC(=O)C(C)(C)C)=C(COC(N)=O)CS[C@H]12)c1csc(N)n1
inactive: [1] | [2] | [17] | [3] | [4] | [5] | [7] | [8] | [9] | [11] | [13] | [14] | [15] | [16]

O=C1O[C@H]([C@H](O)CO)C(O)=C1O
inactive: [1] | [2] | [17] | [3] | [4] | [5] | [6] | [7] | [8] | [9] | [13] | [14]

Cc1cc(CC(=O)O)n(C)c1C(=O)c1ccc(Cl)cc1
inactive: [1] | [2] | [3] | [4] | [5] | [6] | [7] | [8] | [18] | [9] | [10] | [11] | [12] | [19] | [13] | [20] | [14] | [15] | [16]
